# From PubChem BioAssay
# Inconclusive results are not listed. The source made the active and inactive calls.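 Rule for the calls, unless noted: active = normalized viability below 100% at a tested concentration; inactive = the rest.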
# How the values were obtained:
# [1] = growth inhibition of DIPG glioma cells, dose response, cell-based, SU-DIPG-XVII, MIPE5.0, CellTiter-Glo, qHTS (AID 1347060; cut-off not given, nearly all actives have AC50 up to about 26 µM;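 note: cells exposed to compound for 48 hours before viability readout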); conditions: SU-DIPG-XVII viability, CellTiter-Glo ATP luminescence
# [2] = growth inhibition of DIPG glioma cells, dose response, cell-based, SU-DIPG-XIII, MIPE4.0, CellTiter-Glo, qHTS (AID 1347061; cut-off not given, nearly all actives have AC50 up to about 37 µM;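 note: cells exposed to compound for 48 hours before readout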); conditions: SU-DIPG-XIII viability, CellTiter-Glo ATP luminescence
# [3] = growth inhibition of DIPG glioma cells, dose response, cell-based, JHH-DIPG-1, MIPE4.0, CellTiter-Glo, qHTS (AID 1347062; cut-off not given, nearly all actives have AC50 up to about 27 µM;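 note: cells exposed to compound for two days before readout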); conditions: JHH-DIPG-1 viability, CellTiter-Glo ATP luminescence
# [4] = growth inhibition of DIPG glioma cells, dose response, cell-based, SU-DIPG-IV, MIPE4.0, CellTiter-Glo, qHTS (AID 1347063; cut-off not given, nearly all actives have AC50 up to about 30 µM;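 note: compound exposure lasted 48 hours before the viability readout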); conditions: SU-DIPG-IV viability, CellTiter-Glo ATP luminescence
# [5] = growth inhibition of DIPG glioma cells, dose response, cell-based, SU-DIPG-XIII, MIPE5.0, CellTiter-Glo, qHTS (AID 1347064; cut-off not given, nearly all actives have AC50 up to about 23 µM;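 note: cells exposed to compound for 48 hours before the viability read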); conditions: SU-DIPG-XIII viability, CellTiter-Glo ATP luminescence
# [6] = viability loss in pontine glioma line – cell-based, SU-DIPG-XXV, MIPE5.0, CellTiter-Glo, qHTS, dose response (AID 1347065; cut-off not given, nearly all actives have AC50 up to about 26 µM;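 note: cells exposed to compound for 48 hours before ATP readout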); conditions: CellTiter-Glo ATP luminescence
# [7] = SU-DIPG-VI glioma cell viability, MIPE4.0 library, CellTiter-Glo luminescence, qHTS (AID 1347066; cut-off not given, nearly all actives have AC50 up to about 30 µM;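 note: cells exposed to compound for 48 hours before readout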); conditions: CellTiter-Glo ATP luminescence
# [8] = JHH-DIPG-1 glioma cell viability, MIPE5.0 library, CellTiter-Glo luminescence, qHTS (AID 1347067; cut-off not given, nearly all actives have AC50 up to about 26 µM;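 note: cells exposed to compound for 48 hours before readout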); conditions: JHH-DIPG-1 glioma viability, CellTiter-Glo ATP luminescence
# [9] = SU-DIPG-XXV glioma cell viability, MIPE5.0 library, qHTS (AID 1347068; cut-off not given, nearly all actives have IC50 up to about 30 µM;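 note: cells exposed to compound for 48 hours before viability readout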)
# [10] = sensitizers of A549 cells to miR-34 induction, primary screen, imaging, A549 dox-inducible miR-34, nuclei and caspase counts (AID 1347080;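 active = compounds whose cell count with miR-34 switched on is under 0.7 times the count with it off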); conditions: A549 miR-34 inducible, Hoechst nuclei count, 48 h
# [11] = modifiers of HSF1 nuclear foci, imaging, Selleck Cancer Library (AID 1347162; in the data active = plate-normalised HSF1 focus index below about 0.46); conditions: human cells, at 10 µM; SSMD: measured here: HSF1 foci SSMD mean; cell count: measured here: cell number; plate-normalised HSF1 focus index: stronger effect = lower value
# [12] = survival rescue of mitochondrial mutant cells in low glucose, primary screen, MELAS cybrids, Rieske KO mouse fibroblasts, CellTiter-Glo (AID 1508586;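 active = mean z-score across replicates of 1.96 or higher in either the MELAS or the Rieske mutant cell line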;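 note: z relative to plate mean and SD of compound and empty wells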)
# [13] = ovarian cancer cell viability with rucaparib, profiling panel, oncology-focused library, rucaparib conditional (AID 1508598); conditions: patient-derived ovarian cancer cells, CellTiter-Glo viability, 144 h, stronger effect = lower value
# [14] = LFS_MB_P medulloblastoma growth inhibition, cell-based, chromothripsis tumors, cisplatin or BGB combos (AID 1671449; in the data active = inhibition above about 80%;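 note: cells exposed for 96 hours; 0% = vehicle DMSO and 100% = killing by high DMSO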); conditions: LFS_MB_P medulloblastoma cells
# [15] = HDN33 neuroblastoma growth inhibition, cell-based, chromothripsis tumors, cisplatin or BGB combos (AID 1671450; in the data active = inhibition above about 80%;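 note: cells exposed to compound for four days; 0% = vehicle DMSO and 100% = cell killing by high DMSO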); conditions: HDN33 neuroblastoma cells, stronger effect = higher value
# [16] = ICB984 medulloblastoma cell growth inhibition, synergistic combos for chromothripsis tumors, cisplatin or BGB combos (AID 1671451; call rule not given here;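 note: cells exposed for 96 hours before readout; 0% = vehicle DMSO and 100% = killing by high DMSO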); conditions: ICB984 medulloblastoma cells, drug combinations, stronger effect = higher value
# [17] = HTB85 osteosarcoma cell growth inhibition, synergistic combos for chromothripsis tumors, BGB or cisplatin IC20 combos (AID 1671453; in the data active = inhibition above about 80%;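 note: cells exposed for 96 hours before readout; 0% = vehicle DMSO and 100% = high DMSO killing control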); conditions: HTB85 osteosarcoma cells, drug combinations, stronger effect = higher value
# [18] = MDA-MB-436 breast carcinoma cell growth inhibition, synergistic combos for chromothripsis tumors, BGB or cisplatin combos (AID 1671458; call rule not given here;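 note: cells exposed for 96 hours; 0% = vehicle DMSO and 100% = killing by high DMSO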); conditions: MDA-MB-436 breast carcinoma growth inhibition, drug combinations, stronger effect = higher value
# [19] = growth inhibition of BT084 medulloblastoma cells, cell-based, ICGC_MB145, cisplatin and BGB IC40 combos (AID 1671461; in the data active = inhibition above about 80%;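 note: cells exposed to drugs for 96 hours; 0% = vehicle DMSO and 100% = high DMSO full killing control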); conditions: drug combinations, stronger effect = higher value
# [20] = growth inhibition of RCMB18 medulloblastoma cells, cell-based, cisplatin and BGB IC40 combos (AID 1671462; in the data active = inhibition above about 80%;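 note: cells exposed to compound for four days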); conditions: stronger effect = higher value
smiles,measurement,setting,value
O=c1cc(N2CCOCC2)oc2c(-c3cccc4c3sc3ccccc34)cccc12,AC50,[1],13.2 µM (active)
same,outcome,[2],inactive
same,AC50,[3],23.5 µM (active)
same,AC50,[4],14.8 µM (active)
same,AC50,[5],16.6 µM (active)
same,AC50,[6],14.8 µM (active)
same,AC50,[7],18.7 µM (active)
same,AC50,[8],16.6 µM (active)
same,IC50,[9],29.5 µM (active)
same,fold change,"[10]; stronger effect = lower value, cell number ratio, induced over uninduced",0.901 (inactive)
same,fold change,[10]; measured here: relative caspase fold change +Dox/-Dox,0.761
same,cell count,"[10]; measured here: total cells with miR-34 induction, stronger effect = lower value",6010
same,cell count,[10]; measured here: total cells without miR-34 induction,6670
same,SSMD,[11],-0.228
same,cell count,[11],7060
same,plate-normalised HSF1 focus index,[11],0.984 (inactive)
same,z-score,"[12]; MELAS cybrid survival, CellTiter-Glo 48 h, stronger effect = higher value",-0.264 (inactive)
same,z-score,"[12]; Rieske KO mouse fibroblast survival, CellTiter-Glo 72 h",1.08
same,viability,"[13]; at 0.000305 µM, OCI-C5x cells, with rucaparib 10 µM, 100% = cells with rucaparib alone",98.4% (active)
same,viability,"[13]; at 0.000305 µM, OCI-C5x cells, without rucaparib",106% (inactive)
same,viability,"[13]; at 0.000305 µM, OCI-P5x cells, with rucaparib 20 µM, 100% = cells with rucaparib alone",104% (inactive)
same,viability,"[13]; at 0.000305 µM, OCI-P5x cells, without rucaparib",99.9% (active)
same,viability,"[13]; at 0.00122 µM, OCI-C5x cells, with rucaparib 10 µM, 100% = cells with rucaparib alone",100% (inactive)
same,viability,"[13]; at 0.00122 µM, OCI-C5x cells, without rucaparib",104% (inactive)
same,viability,"[13]; at 0.00122 µM, OCI-P5x cells, with rucaparib 20 µM, 100% = cells with rucaparib alone",103% (inactive)
same,viability,"[13]; at 0.00122 µM, OCI-P5x cells, without rucaparib",102% (inactive)
same,viability,"[13]; at 0.00488 µM, OCI-C5x cells, with rucaparib 10 µM, 100% = cells with rucaparib alone",101% (inactive)
same,viability,"[13]; at 0.00488 µM, OCI-C5x cells, without rucaparib",103% (inactive)
same,viability,"[13]; at 0.00488 µM, OCI-P5x cells, with rucaparib 20 µM, 100% = cells with rucaparib alone",107% (inactive)
same,viability,"[13]; at 0.00488 µM, OCI-P5x cells, without rucaparib",99% (active)
same,viability,"[13]; at 0.0195 µM, OCI-C5x cells, with rucaparib 10 µM, 100% = cells with rucaparib alone",98.9% (active)
same,viability,"[13]; at 0.0195 µM, OCI-C5x cells, without rucaparib",103% (inactive)
same,viability,"[13]; at 0.0195 µM, OCI-P5x cells, with rucaparib 20 µM, 100% = cells with rucaparib alone",107% (inactive)
same,viability,"[13]; at 0.0195 µM, OCI-P5x cells, without rucaparib",92.1% (active)
same,viability,"[13]; at 0.0781 µM, OCI-C5x cells, with rucaparib 10 µM, 100% = cells with rucaparib alone",108% (inactive)
same,viability,"[13]; at 0.0781 µM, OCI-C5x cells, without rucaparib",98% (active)
same,viability,"[13]; at 0.0781 µM, OCI-P5x cells, with rucaparib 20 µM, 100% = cells with rucaparib alone",98.6% (active)
same,viability,"[13]; at 0.0781 µM, OCI-P5x cells, without rucaparib",90.1% (active)
same,viability,"[13]; at 0.313 µM, OCI-C5x cells, with rucaparib 10 µM, 100% = cells with rucaparib alone",97% (active)
same,viability,"[13]; at 0.313 µM, OCI-C5x cells, without rucaparib",99% (active)
same,viability,"[13]; at 0.313 µM, OCI-P5x cells, with rucaparib 20 µM, 100% = cells with rucaparib alone",99.1% (active)
same,viability,"[13]; at 0.313 µM, OCI-P5x cells, without rucaparib",91.6% (active)
same,viability,"[13]; at 1.25 µM, OCI-C5x cells, with rucaparib 10 µM, 100% = cells with rucaparib alone",101% (inactive)
same,viability,"[13]; at 1.25 µM, OCI-C5x cells, without rucaparib",108% (inactive)
same,viability,"[13]; at 1.25 µM, OCI-P5x cells, with rucaparib 20 µM, 100% = cells with rucaparib alone",95.4% (active)
same,viability,"[13]; at 1.25 µM, OCI-P5x cells, without rucaparib",85.4% (active)
same,viability,"[13]; at 5 µM, OCI-C5x cells, with rucaparib 10 µM, 100% = cells with rucaparib alone",66.1% (active)
same,viability,"[13]; at 5 µM, OCI-C5x cells, without rucaparib",89.5% (active)
same,viability,"[13]; at 5 µM, OCI-P5x cells, with rucaparib 20 µM, 100% = cells with rucaparib alone",49.8% (active)
same,viability,"[13]; at 5 µM, OCI-P5x cells, without rucaparib",78.7% (active)
same,inhibition,"[14]; at 0.5 µM, stronger effect = higher value",-9.52% (inactive)
same,inhibition,"[14]; measured here: combination with BGB IC20, at 0.005 µM",-35.2%
same,inhibition,"[14]; measured here: combination with BGB IC40, at 0.005 µM",-73.8%
same,inhibition,"[14]; measured here: combination with BGB IC40, at 0.05 µM",-46%
same,inhibition,"[14]; measured here: combination with cisplatin, at 0.5 µM, stronger effect = higher value",-30%
same,inhibition,"[14]; measured here: combination with cisplatin, at 5 µM, stronger effect = higher value",-29.6%
same,inhibition,"[15]; BGB combo, at 5 µM",-83.5%
same,inhibition,[15]; at 0.5 µM,-25.6% (inactive)
same,inhibition,"[15]; cisplatin combo, at 5 µM",-52%
same,inhibition,"[15]; measured here: with BGB IC20 combination, at 0.5 µM",-33.3%
same,inhibition,"[15]; measured here: with cisplatin IC20 combination, at 0.5 µM",-8.96%
same,inhibition,"[15]; single agent, at 5 µM",-28.3%
same,inhibition,"[16]; BGB IC20 combo, at 0.005 µM",-21.3%
same,inhibition,"[16]; BGB IC40 combo, at 0.005 µM",-19.1%
same,inhibition,"[16]; BGB IC40 combo, at 0.05 µM",-12.3%
same,inhibition,[16]; at 0.5 µM,-40.4% (inactive)
same,inhibition,"[16]; cisplatin combo, at 0.05 µM",-18%
same,inhibition,"[16]; cisplatin combo, at 0.5 µM",-48.2%
same,inhibition,"[16]; cisplatin combo, at 5 µM",-17.2%
same,inhibition,"[16]; measured here: 5 uM single agent, at 5 µM",-2.07%
same,inhibition,[17]; at 0.5 µM,-12.3% (inactive)
same,inhibition,"[17]; measured here: with BGB IC20, at 0.5 µM",1.92%
same,inhibition,"[17]; measured here: with BGB IC20, at 5 µM",-7.86%
same,inhibition,"[17]; measured here: with cisplatin IC20, at 0.5 µM",-21.1%
same,inhibition,"[17]; measured here: with cisplatin IC20, at 5 µM",-6.63%
same,inhibition,"[17]; single agent, at 5 µM",12.4%
same,inhibition,[18]; at 0.5 µM,-3.85% (inactive)
same,inhibition,"[18]; measured here: BGB combination, at 0.5 µM",6.02%
same,inhibition,"[18]; measured here: BGB combination, at 5 µM",9.28%
same,inhibition,"[18]; measured here: cisplatin combination, at 0.5 µM",-13%
same,inhibition,"[18]; measured here: cisplatin combination, at 5 µM",5.38%
same,inhibition,[19]; at 0.5 µM,-28.7% (inactive)
same,inhibition,"[19]; cisplatin combination, at 0.5 µM",-22.9%
same,inhibition,"[19]; cisplatin combination, at 5 µM",-216%
same,inhibition,"[19]; measured here: BGB IC40 combination 0.05 uM, at 0.05 µM",-22.7%
same,inhibition,"[19]; single agent, at 5 µM",-20.5%
same,inhibition,[20]; at 0.5 µM,-29.6% (inactive)
same,inhibition,"[20]; cisplatin combo, at 5 µM",-34.8%
same,inhibition,"[20]; measured here: BGB IC40 combination, at 0.05 µM",-8.83%
same,inhibition,"[20]; measured here: combination with cisplatin, at 0.5 µM",-51.5%
same,inhibition,"[20]; single agent, at 5 µM",0.048%
